The source made the active and inactive calls. Unless noted, the rule behind the calls is not given here.
Legend:
[1] = test system: Wnt5a (protein binding on small-molecule microarray); assay: small molecules binding Wnt5a protein – biophysical, small-molecule microarray, 635/667 nm fluorescence, primary screen (AID 1142); details: 635 nm fluorescence, higher = more signal;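 note: fluorescence read at 667 nm with signal to noise per printed feature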
[2] = ATP-based viability of Huh7 replicon cells – cell-based, CellTiter-Glo luminescence, basal, 48 h, cytotoxicity control for HCV replication inhibitor project, primary screen (AID 1143); details: higher = more signal, called active from +8 up or from −8 down;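 note: Huh7 hepatoma cells carrying a hepatitis C replication reporter with no stimulus; test concentration not given here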
[3] = Pseudomonas biofilm growth suppression – PAO1 strain, BacTiter-Glo luminescence, LB-PBS, primary screen (AID 1144); details: P. aeruginosa PAO1 biofilm, 12 h, higher = more signal
[4] = basal CRE-LacZ reporter activity in PC12 – cell-based, unstimulated, primary screen (AID 1145); details: no forskolin, luminescence, 4.5 h, higher = more signal, called active from +8 up or from −8 down
[5] = forskolin-driven CRE-LacZ activity in PC12 – cell-based, CRE-LacZ reporter, forskolin-stimulated, primary screen (AID 1146); details: luminescence, 4.5 h, higher = more signal, called active from +8 up or from −8 down;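 note: PC12 cells with 6xCRE LacZ reporter stimulated by forskolin 10 µM; beta-galactosidase reporter signal reflecting CREB driven transcription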
[6] = target: Streptavidin (Streptomyces avidinii) (UniProt P22629); assay: compounds binding control protein streptavidin – biophysical, small-molecule microarray, 635/667 nm fluorescence, artefact control for SMM compound annotation, primary screen (AID 1147); details: higher = more signal;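 note: signal reflects streptavidin binding to arrayed compounds as a control protein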
[7] = probe aInhba binding on compound microarray – biochemical, small-molecule microarray, 635/667 nm fluorescence, primary screen (AID 1148); details: higher = more signal;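 note: score merges 667nm spot fluorescence with signal-to-noise for antibody binding to printed compounds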
Torsin-1A (Homo sapiens) [8] = target: Torsin-1A (Homo sapiens) (UniProt O14656); assay: TOR1A wild-type binding on microarray – cell lysate, small-molecule microarray, lysate, 635/667 nm, primary screen (AID 1149); details: COS7 hTOR1A-WT lysate, 635 nm fluorescence, higher = more signal
Torsin-1A (Homo sapiens) [9] = target: Torsin-1A (Homo sapiens) (UniProt O14656); assay: torsin A mutant lysate binding on microarrays – cell lysate, small-molecule microarray, COS7 lysate, 635/667 nm fluorescence, primary screen (AID 1150); details: COS7 hTOR1A mutant lysate, 635 nm fluorescence, higher = more signal;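 note: score pools 667 nm emission and signal to noise measuring lysate protein binding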
[10] = test system: Sonic hedgehog protein (Shh); assay: Sonic hedgehog microarray binding compounds – biochemical, small-molecule microarray, 635/667 nm fluorescence, primary screen (AID 1151); details: 635 nm fluorescence, higher = more signal;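 note: Shh protein binding to compounds spotted on small-molecule microarray slides; score combines spot fluorescence intensity with signal-to-noise across triplicate slides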

Sequence of Torsin-1A (Homo sapiens) (O14656 whole entry, looked up): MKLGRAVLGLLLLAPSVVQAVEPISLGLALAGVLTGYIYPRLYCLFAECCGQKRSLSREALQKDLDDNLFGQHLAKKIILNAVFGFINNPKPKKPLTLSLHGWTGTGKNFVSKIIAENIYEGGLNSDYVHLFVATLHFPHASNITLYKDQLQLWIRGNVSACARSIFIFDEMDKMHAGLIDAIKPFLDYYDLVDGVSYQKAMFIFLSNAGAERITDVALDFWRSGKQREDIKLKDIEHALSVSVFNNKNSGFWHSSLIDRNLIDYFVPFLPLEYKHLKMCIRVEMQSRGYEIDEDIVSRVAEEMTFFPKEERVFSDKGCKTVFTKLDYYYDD
Sequence of Streptavidin (Streptomyces avidinii) (P22629 whole entry, looked up): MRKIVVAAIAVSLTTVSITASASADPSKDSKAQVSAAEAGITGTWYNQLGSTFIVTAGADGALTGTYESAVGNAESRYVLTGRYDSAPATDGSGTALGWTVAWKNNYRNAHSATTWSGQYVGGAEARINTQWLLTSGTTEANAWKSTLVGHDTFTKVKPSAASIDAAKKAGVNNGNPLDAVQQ

Row | Structure (SMILES) | composite z-score [1] | z-score [2] | z-score [3] | z-score [4] | z-score [5] | composite z-score [6] | composite z-score [7] | composite z-score (Torsin-1A (Homo sapiens) [8]) | composite z-score (Torsin-1A (Homo sapiens) [9]) | composite z-score [10]
1 | Cc1c(NC(=O)/C(C#N)=C/C=C/c2ccc([N+](=O)[O-])cc2)c(=O)n(-c2ccccc2)n1C | 0.388 | -0.997 (inactive) | 1.12 (inactive) | 0.829 (inactive) | 0.732 (inactive) | 1.32 | 0.0301 | 0.321 | 0.468 | 0.569
2 | O=C(N1CCOCC1)[C@]1(CCS(=O)(=O)c2ccccc2)N=C(c2ccc(OCCCO)cc2)O[C@@H]1c1ccccc1 | 0.308 | -2.3 (inactive) | 0.863 (inactive) | 1.1 (inactive) | 0.711 (inactive) | 0.947 | 0.212 | 0.46 | 0.77 | -0.19
3 | CN1C(=O)C2C(C1=O)C1C=C(CCCO)C2C(C2CC2)N1C (stereo not given) | 0.0748 | -2.56 (inactive) | 0.189 (inactive) | 0.0295 (inactive) | -0.984 (inactive) | -0.45 | 0.0543 | -0.427 | -0.454 | -0.685
4 | CCCC[C@@H](O)C1=C(C)Cn2c(=O)n(-c3ccccc3)c(=O)n2[C@H]1CO | 0.0027 | -1.07 (inactive) | -0.275 (inactive) | 1.77 (inactive) | -0.844 (inactive) | -0.463 | -0.251 | 0.0705 | 0.141 | 0.317
5 | Cc1cccc([C@H]2C[C@H]3C(Br)=C[C@@]2(CO)C(=O)[C@]32CO2)c1 | 0.253 | -0.376 (inactive) | -0.53 (inactive) | -0.595 (inactive) | 3.9 (inactive) | -0.376 | -0.128 | -1.59 | -1.08 | 0.462
6 | C=CCOC(=O)[C@H]1[C@@H]2C(=O)O[C@@H](c3ccccc3)[C@@H](c3ccccc3)N2[C@@H](c2ccc(OCCOC(=O)[C@H]3C[C@H]4C(=O)NCC(=O)N4[C@H]3c3cccc(OCCO)c3)cc2)[C@]12C(=O)Nc1ccc(I)cc12 | 0.984 | -0.469 (inactive) | -0.282 (inactive) | 0.423 (inactive) | -0.142 (inactive) | 0.0708 | 0.434 | 0.418 | 0.83 | 1.94
7 | CC(C)(C)OC(=O)CC[C@@]1(C(N)=O)N=C(c2ccc(OCCCO)cc2)O[C@@H]1c1ccccc1CN=[N+]=[N-] | 1.07 | -0.57 (inactive) | 0.938 (inactive) | 0.171 (inactive) | 0.638 (inactive) | -0.0644 | 0.278 | 0.612 | 1.08 | -0.425
8 | C[C@]1(C(=O)NC2CC2)c2ccccc2C(=O)N(Cc2cc(F)cc(C(F)(F)F)c2)[C@H]1c1ccc(CO)cc1 | -0.76 | -2.15 (inactive) | -1.05 (inactive) | 0.764 (inactive) | 0.864 (inactive) | -0.827 | -0.242 | -2.36 | 0.416 | 1.62
9 | COC(=O)[C@H](Cc1ccccc1)N1CC(C)(OC)O[C@@H](Cc2ccccc2)[C@H]1/C=C/C1CC1 (stereo not given in full) | -0.0712 | -0.628 (inactive) | 0.664 (inactive) | 4.13 (inactive) | 1.12 (inactive) | 0.0404 | -0.0762 | 0.256 | 0.269 | 0.0034
10 | COCCCNC(=O)[C@]1(Cc2ccccc2N=[N+]=[N-])N=C(c2ccc(OCCCO)cc2)O[C@@H]1c1ccccc1 | 0.637 | -3.94 (inactive) | 0.542 (inactive) | 1.76 (inactive) | -1.66 (inactive) | 1.58 | 0.974 | 0.303 | 1.09 | -0.223
11 | CCCCCN1CC=CC23O[C@@H]4/C=C\CCCOC(=O)C4[C@H]2C(=O)N(CCCCCO)[C@@H]3C1=O (stereo not given in full) | -0.827 | -0.347 (inactive) | -0.678 (inactive) | -1.03 (inactive) | 0.0118 (inactive) | -0.878 | -0.128 | -2.11 | -1.09 | -0.0251
12 | CC[C@@H](O[Si](C#C[Si](C(C)C)(C(C)C)C(C)C)(C(C)C)C(C)C)c1cn(Cc2cccc(Cl)c2)nn1 | 0.159 | 0.139 (inactive) | -0.14 (inactive) | -0.272 (inactive) | -0.168 (inactive) | 0.424 | -0.124 | 0.188 | 0.227 | 0.546
13 | O=C(c1ccccc1)N1Cc2ccccc2C[C@@]2(N=C(c3ccc(OCCCO)cc3)O[C@H]2c2ccccc2)C1=O | 1.27 | -4.73 (inactive) | -0.191 (inactive) | 0.904 (inactive) | -1.12 (inactive) | 0.491 | 0.0658 | 0.881 | 1.06 | 2.19
14 | [N-]=[N+]=NCc1ccccc1C[C@]1(C(=O)N2CCCCC2)COC(c2ccc(OCCCO)cc2)=N1 | 0.114 | -4.72 (inactive) | -0.919 (inactive) | 1.93 (inactive) | 1.43 (inactive) | 0.997 | -0.441 | 0.555 | 0.278 | 0.349
15 | COc1ccc(CCNC(=O)[C@@]2(c3ccc([N+](=O)[O-])cc3)CC(=O)N(C3CCCCC3)[C@@H]2c2ccc(CO)cc2I)cc1 | 1.07 | -4.72 (inactive) | 1.02 (inactive) | 0.441 (inactive) | 0.0398 (inactive) | -0.0827 | -0.0695 | 0.628 | 0.0294 | 0.575
16 | CC(C)(C)OC(=O)CC[C@]1(C(N)=O)N=C(c2ccc(OCCCO)cc2)O[C@H]1c1ccccc1N=[N+]=[N-] | 0.641 | -0.284 (inactive) | 0.303 (inactive) | 1.05 (inactive) | -0.677 (inactive) | 1.49 | 0.0966 | 0.448 | 0.424 | -0.74
17 | COc1cccc(C)c1NC(=O)O[C@H]1[C@H](OC(=O)Nc2ccccc2)[C@@H](OC(=O)Nc2ccccc2)[C@@H](OC)O[C@@H]1CO | 0.486 | -4.16 (inactive) | -1.16 (inactive) | 1.61 (inactive) | -2.37 (inactive) | 0.163 | 0.0227 | 2.57 | 0.958 | 0.958
18 | COCCCNC(=O)[C@@]1(CCC(=O)OC(C)(C)C)N=C(c2ccc(OCCCO)cc2)O[C@H]1c1ccccc1 | 0.581 | 0.0272 (inactive) | -0.029 (inactive) | -1.29 (inactive) | -0.391 (inactive) | 0.471 | 0.113 | 0.725 | 1.12 | -0.119
19 | COC(=O)[C@@]1(Cc2ccc(F)cc2)[C@H]2c3cc(C(=O)N(C)C)n(CCF)c3C[C@H]2CN1C(=O)c1ccccc1 | 0.101 | -1.56 (inactive) | -0.501 (inactive) | -0.375 (inactive) | 0.25 (inactive) | 0.471 | 0.117 | 0.632 | 0.606 | -0.447
20 | CC(=O)NCCCC[C@@H]1NC(=O)[C@H]2C[C@@H](C(=O)O)[C@@H](c3cccc(OCCO)c3)N2C1=O | 0.847 | -0.353 (inactive) | -0.814 (inactive) | 1.94 (inactive) | 0.0364 (inactive) | 1.62 | -0.153 | 1.33 | 1.24 | 1.59
21 | COCCOC(=O)N1C(=O)[C@@]2(c3cc(C#CCNC(N)=O)ccc31)[C@H](c1ccccc1OCCO)N1[C@H](c3ccccc3)[C@H](c3ccccc3)OC(=O)[C@H]1[C@@H]2C(=O)N1CCCCCCC1 | 0.112 | -0.923 (inactive) | 0.342 (inactive) | 0.2 (inactive) | 1.97 (inactive) | 0.777 | 0.168 | 0.419 | 0.367 | 0.83
22 | CC1C2C(CCCO)=CC(C3C(=O)N(C)C(=O)C23)N1Cc1cccc(OC(F)(F)F)c1 (stereo not given) | 0.164 | -0.293 (inactive) | 0.403 (inactive) | -0.0142 (inactive) | -0.733 (inactive) | 2.22 | 0.143 | 0.76 | 1.47 | 0.113
23 | COc1ccc(C(=O)Nc2ccc(CN3C(=O)[C@]4(O[C@H](CC(=O)N(CCO)Cc5ccccc5)[C@@H]([Si](C)(C)c5ccc(OC)cc5)[C@@H]4C)c4ccccc43)cc2)cc1 | 0.334 | -4.06 (inactive) | 0.52 (inactive) | 0.339 (inactive) | -0.221 (inactive) | -0.138 | -0.128 | 0.689 | -0.0595 | 1.94
24 | CCCCN1CC=CC23O[C@@H]4/C=C\CCCOC(=O)C4[C@H]2C(=O)N(CCCCCCO)[C@@H]3C1=O (stereo not given in full) | -0.525 | 0.121 (inactive) | -1.2 (inactive) | 0.475 (inactive) | -0.34 (inactive) | -0.654 | -0.154 | -1.63 | -1.49 | 0.145
25 | C[C@]1(C(=O)NCC(F)(F)F)c2ccccc2C(=O)N(Cc2cc(C(F)(F)F)cc(C(F)(F)F)c2)[C@H]1c1ccc(CO)cc1 | -0.127 | -0.286 (inactive) | 0.878 (inactive) | 0.324 (inactive) | 0.0167 (inactive) | -0.7 | -0.0963 | -0.469 | -0.34 | -0.21
26 | O=C(CS)NCCCCCCNC(=O)[C@H]1C[C@H]2C(=O)NCC(=O)N2[C@H]1c1cccc(OCCO)c1 | 0.497 | -2.15 (inactive) | -0.525 (inactive) | 0.0084 (inactive) | -0.963 (inactive) | -0.127 | -0.226 | 0.168 | 0.442 | 1.54
27 | Cc1ccc(S[C@]2(C(=O)NCc3ccccc3)CC(=O)N(Cc3ccccc3Cl)[C@@H]2c2ccc(CO)cc2)cc1 | -0.132 | -1.87 (inactive) | -0.491 (inactive) | -0.0512 (inactive) | -0.226 (inactive) | -0.744 | 0.298 | 0.163 | 0.0869 | 0.469
28 | CCc1cccc(NC(=O)O[C@H]2[C@H](OC(=O)Nc3ccccc3-c3ccccc3)[C@H](OC(=O)Nc3ccccc3-c3ccccc3)[C@@H](OC)O[C@@H]2CO)c1 | 0.947 | -5.67 (inactive) | -1.82 (inactive) | -0.506 (inactive) | -0.238 (inactive) | 0.284 | 0.0345 | 0.762 | 0.875 | 2.18

Source: PubChem BioAssay
